High-throughput results from PubChem.
Most compounds without a hit are left out; they make up all but 2.3% or so of the library.
C diff growth – C. difficile growth inhibitors, primary screen, HTS | Clostridium difficile clinical isolate growth, OD600, 24 h; hits give low values | growth activity, negative = inhibition, % at 16 µg/mL (by protocol) | 86,000 tested, 0.25% active;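 active means mean growth activity at or below -80% and every replicate also at or below -80%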
Pf Dd2 growth – P. falciparum Dd2 growth inhibitors, primary screen, SYBR Green fluorescence, single dose replicates. 94,000 tested, 2.3% active. activity change, % at 10 µM. 72 h; hits give low values; in the data active means activity change below about -80%
Of the large screens only hits and unclear results are named; the others gave an inactive call.

Cc1noc(C)c1S(=O)(=O)Nc1ccc2c(c1)C(=O)N([C@H](C)CO)C[C@H](C)[C@@H](CN(C)C)OCCCC[C@H](C)O2	none
C/C=C/c1ccc2c(c1)[C@@H]1[C@@H](CCN1C(=O)C1CCCC1)[C@H](CO)N2	none
CC(C)NC(=O)Nc1ccc2c(c1)C(=O)N([C@@H](C)CO)C[C@@H](C)[C@@H](CN(C)Cc1ccccc1)OCCCC[C@H](C)O2	none
C[C@@H]1CN([C@@H](C)CO)C(=O)CCCn2cc(nn2)CO[C@H]1CN(C)Cc1cccnc1	none
CO[C@H]1CN(C)C(=O)c2ccc(NC(=O)c3ccc(-c4ccccc4)cc3)cc2OC[C@H](C)NC[C@@H]1C	none
C[C@H]1CN([C@@H](C)CO)C(=O)c2cccc(NS(=O)(=O)c3ccccc3)c2O[C@H]1CN(C)Cc1ccc(C(=O)Nc2ccccc2N)cc1	Pf Dd2 growth -88
CCCC#Cc1ccc2c(c1)O[C@@H](CN(C)C(=O)c1ccccc1F)[C@@H](C)CN([C@@H](C)CO)S2(=O)=O	Pf Dd2 growth -83
C[C@@H]1CN([C@H](C)CO)C(=O)c2cc(C#Cc3ccccc3)cnc2O[C@H]1CN(C)C(=O)c1ccccc1F	none
C[C@H](CO)N1C[C@H](C)[C@H](CN(C)Cc2ccc(C(F)(F)F)cc2)OCCCC[C@H](C)Oc2ccc(NC(=O)CCCN(C)C)cc2C1=O	Pf Dd2 growth -86.2
COc1ccc(NC(=O)N(C)C[C@H]2OCCCC[C@H](C)Oc3ccc(NC(=O)c4ccccc4)cc3C(=O)N([C@H](C)CO)C[C@H]2C)cc1	Pf Dd2 growth -95
O=C(C1CC1)N1CC(=O)N2[C@H](CO)[C@H](c3ccc(-c4ccccc4F)cc3)[C@@H]2C1	none
C[C@@H]1CN([C@H](C)CO)C(=O)c2c(c3ccccc3n2C)-c2ccccc2CO[C@H]1CN(C)C(=O)c1cc(Cl)cc(Cl)c1	none
Cc1cccc(S(=O)(=O)N2CC[C@@H]3[C@H](CO)N(C)c4ccc(C#Cc5ccc(F)cc5)cc4[C@@H]32)c1	C diff growth -98.3
O=C(Nc1ccccc1F)N[C@H]1CC[C@@H](CCNC(=O)C2CCOCC2)O[C@H]1CO	none
C[C@H]1CN([C@@H](C)CO)C(=O)Cc2cc(NC(=O)CCCCCC(=O)Nc3ccccc3N)ccc2O[C@H]1CN(C)Cc1ccc2c(c1)OCO2	Pf Dd2 growth -88
CN1C(=O)c2cc(NC(=O)c3ccc(F)cc3)ccc2OC[C@@H]2O[C@@H](CC(=O)NCC3CC3)CC[C@H]21	none
C[C@@H]1CCCCO[C@H](CN(C)C(=O)Nc2ccc(F)cc2)[C@H](C)CN([C@H](C)CO)C(=O)c2cc(NS(=O)(=O)c3ccc(F)cc3)ccc2O1	Pf Dd2 growth -87
C[C@H](CO)N1C[C@H](C)[C@@H](CN(C)C(=O)Nc2ccc(C(F)(F)F)cc2)OCCCC[C@H](C)Oc2ccc(NS(=O)(=O)c3ccc(F)cc3)cc2C1=O	none
O=C(Nc1ccc(-c2ccccc2)cc1)[C@H]1[C@H](CO)[C@H]2Cn3c(cccc3=O)[C@H]2N1CC1CCOCC1	none
COc1ccc(NC(=O)Nc2ccc3c(c2)[C@@H]2C[C@@H](CC(=O)N[C@@H](C)c4ccccc4)O[C@@H](CO)[C@@H]2O3)cc1	none
COCC(=O)N1CC2(C1)CN(Cc1ccccc1Cl)[C@@H](CO)c1[nH]c3cc(OC)ccc3c12	none
C[C@H]1CN([C@@H](C)CO)C(=O)Cc2cc(NC(=O)c3ccncc3)ccc2O[C@H]1CN(C)Cc1ccc(C(=O)O)cc1	none
COc1ccc(CN2C[C@H](C)[C@H](OC)CN(C)C(=O)c3cc(NC(=O)c4nc5ccccc5s4)ccc3OC[C@@H]2C)cc1	Pf Dd2 growth -83 (no result: C diff growth)
C[C@H]1CN([C@@H](C)CO)C(=O)c2c(c3ccccc3n2C)-c2ccccc2CO[C@H]1CN(C)Cc1ccc(Oc2ccccc2)cc1	Pf Dd2 growth -84
COc1ccc(S(=O)(=O)Nc2ccc3c(c2)C(=O)N([C@@H](C)CO)C[C@H](C)[C@H](CN(C)C(=O)Nc2cccc4ccccc24)OCCCC[C@H](C)O3)cc1	Pf Dd2 growth -86 (no result: C diff growth)
Cc1noc(C)c1NC(=O)Nc1ccc2c(c1)C(=O)N([C@@H](C)CO)C[C@H](C)[C@H](CN(C)S(=O)(=O)c1c(C)noc1C)O2	none
O=C(Nc1cc(F)ccc1F)N1CCCCN2[C@H](CO)[C@H](c3ccc(-c4cccnc4)cc3)[C@H]2C1	none
CCC(=O)N1CCC2(CC1)CN(S(=O)(=O)c1ccccc1)[C@H](CO)c1[nH]c3cc(OC)ccc3c12	Pf Dd2 growth -86
C[C@@H]1CN([C@@H](C)CO)C(=O)c2cc(NC(=O)Nc3ccccc3)ccc2O[C@@H](C)CCCCO[C@H]1CN(C)C(=O)Nc1cccc2ccccc12	none
C[C@@H]1CN([C@H](C)CO)C(=O)c2cccc(NC(=O)CCCCCC(=O)Nc3ccccc3N)c2O[C@H]1CN(C)Cc1ccc(C(F)(F)F)cc1	Pf Dd2 growth -92
